Results published in PubChem BioAssay AID690 (Sanford-Burnham Center for Chemical Genomics, 2007).
In all, about 96,000 compounds went through this assay and about 80 (0.08%) were called active. How the calls were made is not given here. A selection follows. Potency and affinity values are given separately. Residues, ends and D or L forms follow the SMILES beside them.

The compounds below were run against Alkaline phosphatase, placental type (Homo sapiens) (UniProt P05187) (assay: inhibition of human placental alkaline phosphatase – biochemical, luminescence, HTS (AID 690)). Settings: purified PLAP, luminescent substrate; at 20 µM; active compounds read high.
Alkaline phosphatase, placental type (Homo sapiens), sequence (P05187 whole entry, looked up): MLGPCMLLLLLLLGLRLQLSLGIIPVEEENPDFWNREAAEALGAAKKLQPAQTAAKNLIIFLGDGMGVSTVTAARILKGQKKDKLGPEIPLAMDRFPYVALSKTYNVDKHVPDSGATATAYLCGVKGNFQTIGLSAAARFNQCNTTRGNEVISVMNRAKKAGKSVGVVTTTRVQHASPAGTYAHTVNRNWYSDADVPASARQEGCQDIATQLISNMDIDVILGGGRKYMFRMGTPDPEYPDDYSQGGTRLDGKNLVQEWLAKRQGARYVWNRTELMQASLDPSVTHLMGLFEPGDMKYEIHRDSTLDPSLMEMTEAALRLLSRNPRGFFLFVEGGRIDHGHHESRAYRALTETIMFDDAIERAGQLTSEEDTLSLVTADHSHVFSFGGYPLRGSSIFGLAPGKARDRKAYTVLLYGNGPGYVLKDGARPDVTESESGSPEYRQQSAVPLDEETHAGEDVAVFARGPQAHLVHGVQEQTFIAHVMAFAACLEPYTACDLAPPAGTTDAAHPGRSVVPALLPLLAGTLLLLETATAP

inhibition, inactive:
O=C(CCCn1c(SCC(=O)NCC2CCCO2)nc2ccccc2c1=O)NCc1ccccc1 (stereo not given) -31.1%
O=C(CCCn1c(SCC(=O)NCC2CCCO2)nc2ccccc2c1=O)NCC1CCCO1 (stereo not given) -4.3%
CC(C)(C)c1nn(-c2ccccc2)c2[nH]c(=O)c(CNc3ccc4c(c3)OCCO4)cc12 -71.4%
Cc1ccc(C(=O)CN(C(=O)c2ccc(Cl)c(Cl)c2)N2C(=O)C3CCCCC3C2=O)cc1 (stereo not given) -10.4%
O=C(/C=C/NNC(=O)c1cccc(Br)c1)c1cccc(Br)c1 -55.3%
CCC(=O)Nc1cccc(C(=O)/C=C/c2ccccc2)c1 -3.5%
O=C(CCN1C(=O)c2ccccc2C1=O)NC1=NCCS1 8.9%
CC1=NOC(=O)/C1=C/c1ccc(N(C)C)cc1 -1.4%
CCOC(=O)C1=NN(c2ccccc2)C(=O)/C1=C\c1ccc(N(C)C)cc1 2.6%
Cc1ccc(C(=O)Nc2nc3ccc(S(C)(=O)=O)cc3s2)s1 1.6%
Cc1ccc(CS/C(Nc2ccccc2C)=C(\C#N)C(=O)NCc2ccco2)c(C)c1 -32.5%
CC(C)Oc1ccc(CNC(=O)CC(c2ccccc2)c2cc(Cl)ccc2O)cc1 (stereo not given) -26.3%
COC(=O)CSc1nsc(SCC(=O)OC)c1C#N 13.1%
CCc1c(C#N)c(N)nc(SCC(=O)OCc2ccccc2)c1C#N 14.4%
O=C(O)CSCc1ccc(Cl)cc1 -5.7%
c1ccc(SCCc2ccncc2)cc1 -3.2%
CS(=O)(=O)NCCSCc1ccc(Cl)cc1 -9.2%
c1ccc2c(CSCCc3ccncc3)cccc2c1 -15.7%
CCn1c(C)c(C(C)=O)c(N2CCN(c3ccccc3)CC2)nc1=S -3.4%
O=C(NCc1ccc2c(c1)OCO2)C1CCCN(S(=O)(=O)c2cccc3nonc23)C1 (stereo not given) -13.3%
O=C1N2CCSC2=NC1(Nc1ccccn1)C(F)(F)F (stereo not given) 2%
COc1ccc(CNC(=O)c2ccccc2[N+](=O)[O-])cc1 -9.5%
CCC(CC)NC(=O)Cc1ccccc1[N+](=O)[O-] -5.8%
Cc1ccc(N(CC(=O)NCc2ccncc2)S(C)(=O)=O)cc1Cl -7%
O=C(CSc1nnc(Cn2nnc3ccccc32)o1)N(Cc1ccc(F)cc1)c1ccccc1 2.6%
CCSc1nc2c(cnn2-c2ccc(C)c(C)c2)c(=O)[nH]1 -20.6%
COC(=O)CN1C(=O)S/C(=C/c2ccc(N3CCCCC3)o2)C1=O -25.9%
CCOC(=O)CN1C(=O)S/C(=C/c2ccc(N3CCCCC3)o2)C1=O -4.2%
CCO/C=C1/C(=O)N(CC)c2ccccc21 4.3%
O=C(OCC(O)CN1CCCCC1)C12CC3CC(CC(C3)C1)C2 (stereo not given) -58.5%
COC(=O)C(N)Cc1ccc(O)cc1 (stereo not given) 18.8%
COC(=O)C(CC(C)C)NC(=O)C(N)Cc1ccccc1 (stereo not drawn) (H-Phe-Leu-OMe; configuration not given here) -5.6%
O=C(CC(NC(=O)c1ccccc1Cl)c1ccccc1)Nc1ccc2c(c1)OCO2 (stereo not given) 2.4%
Cc1cccc(NC(=O)C2c3ccccc3C(=O)N3CCc4ccccc4C23)n1 (stereo not given) 2.2%
O=C(/C(=C/c1ccc(Cl)cc1)c1nc2ccccc2[nH]1)c1cccs1 -30.3%
COc1cc(/C=C(/C(=O)c2cccs2)c2nc3ccccc3[nH]2)ccc1O 33.6%
COc1cc(CNCCc2ccc(F)cc2)ccc1OCc1ccc(Cl)nc1 -50.6%
O=C(N1CCOCC1)C12CC3CC(C1)CC(c1ccccc1)(C3)C2 -20.7%
CSC1=N/C(=C\c2ccc(C)cc2)C(=O)S1 1.7%
CCSC1=N/C(=C\c2ccc(C(=O)O)cc2)C(=O)S1 11.5%
Cn1nc([N+](=O)[O-])nc1N1CCN(c2ccc(F)cc2)CC1 20.5%
CCOC(=O)N1CCC(NC(=O)C(CC(C)C)NC(=O)C2CCC(C)CC2)CC1 (stereo not given) -63.6%
CCN(CC)C(=O)Cn1c(=O)n(-c2ccccc2)c(=O)n1CC(=O)N(CC)CC 8.2%
COC(=O)c1cn[nH]c1NC(=S)Nc1ccc(C)cc1Cl -10%
COC(=O)c1cn[nH]c1NC(=S)Nc1ccc(Cl)c(Cl)c1 -146%
CN(C)S(=O)(=O)c1cccc(C(=O)Nc2cc(Cl)cc(Cl)c2)c1 -58.5%
Cc1noc(C)c1COC(=O)COc1ccc2c(C)cc(=O)oc2c1 8.3%
CCN1C(=C2C(=O)c3ccccc3C2=O)C=Cc2ccccc21 46.7%
CCOC(=O)/C(C#N)=C1/C=Cc2ccccc2N1CC 3.8%
CCCCCOc1ccc(CSC(=N)N)cc1[N+](=O)[O-] 34.2%
CCOc1ccc(CSC(=N)N)cc1[N+](=O)[O-] -79.6%
CCN1/C(=C2\OC(=S)N(C)C2=O)Sc2ccccc21 13.9%
CCN1/C(=C/C(=O)c2ccco2)Sc2ccccc21 -0.2%
CCN(CC)S(=O)(=O)c1ccc(C(=O)Nc2cc(C)cc(C)c2)cc1 6%
Cc1ccc2nc(SCC(=O)Nc3ccc4c(c3)OCCO4)[nH]c2c1 -75.7%
